From PubChem BioAssay AID1832 (Broad Institute, 2009) come the findings set out here.

The campaign covered roughly 300,000 compounds. About 1,100 (0.37%) were called active. The sample holds actives, similar compounds and a random draw of the others, so the mix is not that of the screen. Unmarked numbers belong to inactive results.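 How the source made its calls: active means inhibition past about -25% in most replicates, and total fluorescence under double the plate's negative control median (limit read from the data); inconclusive means replicates evenly split on the limit, or fluorescence at least double controls; inactive means too little inhibition in most replicates.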

For this test, the target named is Zinc finger protein mex-5 (Caenorhabditis elegans) (UniProt Q9XUB2). Description: MEX-5 zinc finger RNA-binding disruptors – biochemical, C. elegans, fluorescence polarization, MLPCN library, primary screen (AID 1832).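 Further: 0% = DMSO and -100% = 5 µM competing unlabeled TCR2 RNA.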 The note with it: MEX-5/FITC-TCR2 RNA binding, at 10 µM, hits give low values. For orientation: Fluorescence polarisation rises when a labelled molecule tumbles more slowly, as on binding a larger partner.
Sequence of Zinc finger protein mex-5 (Caenorhabditis elegans) (Q9XUB2 whole entry, looked up): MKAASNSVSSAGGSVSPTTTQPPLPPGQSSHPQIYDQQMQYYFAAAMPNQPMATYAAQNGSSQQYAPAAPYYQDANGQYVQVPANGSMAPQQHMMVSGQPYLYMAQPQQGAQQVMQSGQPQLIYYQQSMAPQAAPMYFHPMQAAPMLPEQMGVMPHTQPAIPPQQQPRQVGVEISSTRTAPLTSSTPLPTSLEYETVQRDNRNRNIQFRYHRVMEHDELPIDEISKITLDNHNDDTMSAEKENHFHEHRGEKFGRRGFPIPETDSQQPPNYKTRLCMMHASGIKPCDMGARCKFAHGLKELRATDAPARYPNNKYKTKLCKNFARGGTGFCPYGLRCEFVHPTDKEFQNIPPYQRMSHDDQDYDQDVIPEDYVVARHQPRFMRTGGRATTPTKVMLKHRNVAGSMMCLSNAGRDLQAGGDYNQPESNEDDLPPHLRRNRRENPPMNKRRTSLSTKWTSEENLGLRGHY
For `Cc1ccc(NC(=O)CSc2sc3c(O)cc(=O)[nH]c3c2C#N)cc1C`, the activity score (negative = inhibition of binding) was -1.19%.
Under `N#C[C@]1(S(=O)(=O)c2ccccc2)C[C@@H]2ON=C(c3cccc(Br)c3)[C@@H]2C1` stands 1.51%; under `Cc1cc(NC(=O)Nc2ccccc2[N+](=O)[O-])no1`, 0.456%; under `COc1ccc(CC(=O)NCc2nnc(SCC(=O)Nc3ncc(C)s3)n2C)cc1`, 0.258%.
On to `O=C1c2ccccc2C(Nc2ccc3c(c2)OCCO3)N1Cc1ccco1` (configuration not stated), for which the activity score (negative = inhibition of binding) was -1.03%.
The result for `CNC(=O)/C(C#N)=C/c1c(F)cccc1Cl` reads 0.288%; that for `O=C(CNC(=O)Cc1ccccc1)N=Nc1c(O)[nH]c2ccc(Br)cc12`, 0.589%; that for `CCCn1nc(C(=O)Nc2ccc3nc(C)sc3c2)c2ccccc2c1=O`, -34.8% (active).
Under `COC(=O)c1ccc(NC(=S)Nc2cccc(C)n2)cc1` stands -0.058%; under `CC(C)(C)OC(=O)N1CCC(C(=O)NNC(=O)c2ccc(Cl)cc2Cl)CC1`, 0.105%; under `CCOC(=O)COc1cc(O)c2c(=O)cc(-c3ccccc3)oc2c1`, 0.422%.
For `COc1ccc(C(=O)NNC(=O)c2cnccn2)cc1[N+](=O)[O-]`, the activity score (negative = inhibition of binding) was -64.4% (active).
Under `O=C(CN1C(=O)c2cccnc2Oc2ccc(Cl)cc21)Nc1ccc(F)cc1` stands -1.82%; under `CC1CC(C)CN(c2ccc(S(=O)(=O)N3CCOCC3)cc2)C1` (configuration not stated), -0.658%; under `O=C(COc1ccc(Cl)cc1Cl)N/N=C/c1ccccn1`, 4.25%.
As to `CCN1CC=C2C(C#N)=C(N)C(C#N)(C#N)[C@H](c3ccoc3)[C@H]2C1`, the activity score (negative = inhibition of binding) was -84.8% (active).
The result for `CSc1ncc(C(=O)NCCCc2ccccc2)c(C)n1` reads -2.7%; that for `CC(C)Cc1nnc(NC(=O)CCc2ccccc2)s1`, -0.0404%; that for `Cc1ccc(-c2nn(-c3ccccc3)cc2/C=C2\SC(=S)N(CCCCCC(=O)O)C2=O)o1`, -7.25%.
`COc1ccccc1OCCOc1ccc(/C=C2\C(=N)N3N=C(C)SC3=NC2=O)cc1`: the activity score (negative = inhibition of binding) is 0.998%.
The result for `O=C(COC(=O)c1cccc(Cl)c1)Nc1ccc2[nH]c(=O)[nH]c2c1` reads 0.565%; that for `O=C1Cc2ccccc2Sc2ccc(Cl)cc21`, -1.6%; that for `O=C(NCC1CCCO1)C1CCN(C2CCN(C(=O)C3CCCCC3)CC2)CC1` (configuration not stated), -0.223%.
The result for `C/[N+]([O-])=C\c1ccc([N+](=O)[O-])o1` reads -3.97%.
The result for `COc1ccc(CNC(=O)c2cc3c(=O)n4ccccc4nc3n(CC3CCCO3)c2=N)cc1` (configuration not stated) reads -4.96%; that for `CCn1c(=N)c(S(=O)(=O)c2ccc(F)cc2)cc2c(=O)n3ccccc3nc21`, -29.2% (active); that for `COc1ccc(C(=O)c2c(C)c(CCC#N)n3ccccc23)c(OC)c1`, -2.13%.
Consider `O=C(COC(=O)c1ccc(F)cc1F)Nc1ncccn1`, for which the activity score (negative = inhibition of binding) was -8.66%.
`Cc1cc([N+](=O)[O-])ccc1NC(=O)c1ccc(NC(=O)C(C)C)cc1`: the activity score (negative = inhibition of binding) is 0.662%.
The result for `CC(=O)n1c(C=Nc2ccccc2)c(O)c2ccccc21` reads -52.6% (active); that for `COc1cccc(-c2nc(CS(=O)CC(=O)NCc3ccc(F)cc3)c(C)o2)c1` (configuration not stated), 0.156%.
As to `N#CC1=C(N)C(C#N)(C#N)[C@H](c2ccsc2)[C@H]2COCC=C12`, the activity score (negative = inhibition of binding) is -30.3% (active).
Regarding `NS(=O)(=O)c1ccc(N=Nc2c(O)[nH]c3ccc(Br)cc23)cc1`, the activity score (negative = inhibition of binding) is -2.29%.
Turning to `COc1ccc2c(C)c(CCC(=O)NC3CC3)c(=O)oc2c1C`, the activity score (negative = inhibition of binding) was -3.04%.
The result for `COc1cc2c(cc1/C=C1/NC(=O)N(c3ccccc3)C1=O)OCO2` reads -27% (active); that for `NC(=O)c1oc2ccccc2c1NC(=O)Cc1ccccc1`, -2.66%.
The result for `Cc1cc(=O)oc2cc(NC(=O)C3CC(=O)N(Cc4ccccc4)C3)ccc12` (configuration not stated) reads -4.23%; that for `O=C(Nc1ccccc1Cc1ccccc1)c1ccc2c(c1)SC1=NS(=O)(=O)CCN12`, 1.1%; that for `COc1ccc(Nc2nc(-c3cccnc3)nc3ccccc23)cn1`, -55.5% (active).
As for `O=C(Nc1ccc(OC(F)(F)F)cc1)c1ccc2c(c1)no[n+]2[O-]`, the activity score (negative = inhibition of binding) is -2.46%.
Under `Cc1ccoc1C(=O)Nc1cccc(Oc2ccccc2)c1` stands -2.34%.
Under `CCOC(=O)c1sc2nc(C)[nH]c(=O)c2c1C` stands -1.49%; under `CCOc1ccc(C2=CC(c3ccccc3)n3ncnc3N2)cc1` (configuration not stated), 0.973%; under `Cc1ccnc(N2C(=O)c3ccc([N+](=O)[O-])cc3C2=O)c1`, 0.424%.
The result for `CCOc1ccc(C(=O)NC2CCN(CC(=O)NCc3cccs3)CC2)cc1` reads -1.2%; that for `O=S(=O)(c1ccccc1)N1CCC(c2ccccc2)CC1`, -0.204%; that for `CC1(OC(=O)C2CCCC2)C(=O)C=C2C=C(c3ccc(C#N)cc3)OC=C2C1=O` (configuration not stated), -40% (active).
On to `COc1ncnc2c1N=C1CC(C)(C)CC(N)=C1S2`, for which the activity score (negative = inhibition of binding) was -36.1% (active).
Under `O=C1N/C(=C/c2cccn2-c2ccccc2)C(=O)N1c1cccc(Cl)c1` stands 3.72%.
The result for `CN(C)c1ccc(NC(=S)N(CCc2ccccc2)C2CC(=O)N(c3c(Cl)cccc3Cl)C2=O)cc1` (configuration not stated) reads 0.224%; that for `Oc1ccc(-c2onc3ccc(Cl)cc23)cc1`, -1.78%.
On to `Cn1c(Nc2ccccc2)cc(=O)n(C)c1=O`, for which the activity score (negative = inhibition of binding) was -3.14%.
Consider `CC1(C)Cc2nc3sc4c(SCC(=O)NC(c5ccccc5)c5ccccc5)ncnc4c3cc2CO1`, for which the activity score (negative = inhibition of binding) was -0.0678%.
Consider `Cc1c(CN2CCCCC2)c(O)n(CCO)c(=O)c1C#N`, for which the activity score (negative = inhibition of binding) was -12.5%.
Under `Cc1cc(NS(=O)(=O)c2ccc(NC(=S)NC(=O)c3ccc(F)cc3Cl)cc2)no1` stands -0.765%.
For the compound `S=c1[nH]nc2c3c4c(sc3ncn12)CCCC4`, the activity score (negative = inhibition of binding) was 0.932%.
Consider `c1ccc2c(c1)CCc1snnc1-2`, for which the activity score (negative = inhibition of binding) was 2.39%.
